About 410 targets per protein were measured; listed, in parts, are those with the strongest signals and a random draw of the rest.
Tests used:
Test in all cases: glycan array binding signal (z-score within array); higher = stronger binding
Settings in all cases: glycan notation: IUPAC condensed, linker removed
[1] = tested on: Neu5Ac(a2-3)Gal(b1-3)[Neu5Ac(a2-6)]GalNAc
Procedure, shortened: (§1)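 Glycan array data came from 3228 arrays in the Consortium for Functional Glycomics database, and only arrays with an available protein sequence were kept. Glycan names were put into IUPAC-condensed notation, and columns mapping to the same glycan were averaged. The binding signal is a within-array Z-score, averaged across arrays of one protein sequence run at different concentrations or buffers and across linkers. A negative Z-score can be read as non-binding.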

[2] = tested on: Neu5Ac(a2-3)Gal(b1-3)GlcNAc6S
Procedure, shortened: as §1

[3] = tested on: Neu5Ac(a2-3)Gal(b1-3)[Fuc(a1-4)]GlcNAc
Procedure, shortened: as §1

[4] = tested on: Man(a1-3)[Man(a1-6)]Man(a1-6)[Man(a1-2)Man(a1-3)]Man(b1-4)GlcNAc(b1-4)GlcNAc
Procedure, shortened: as §1

Man(a1-3)[Man(a1-6)]Man = tested on: Man(a1-3)[Man(a1-6)]Man
Procedure, shortened: as §1

[5] = tested on: Neu5Ac(a2-3)Gal(b1-3)GalNAc(b1-4)[Neu5Ac(a2-3)]Gal(b1-4)Glc
Procedure, shortened: as §1

[6] = tested on: Neu5Ac(a2-3)Gal(b1-3)GalNAc(b1-4)[Neu5Ac(a2-8)Neu5Ac(a2-3)]Gal(b1-4)Glc
Procedure, shortened: as §1

[7] = tested on: Neu5Ac(a2-3)Gal(b1-3)GlcNAc(b1-2)Man(a1-3)[GlcNAc(b1-4)][Neu5Ac(a2-3)Gal(b1-3)GlcNAc(b1-2)Man(a1-6)]Man(b1-4)GlcNAc(b1-4)GlcNAc
Procedure, shortened: as §1

[8] = tested on: Neu5Ac(a2-3)Gal(b1-3)GlcNAc(b1-4)Gal(b1-4)Glc
Procedure, shortened: as §1

[9] = tested on: Neu5Ac(a2-3)Gal(b1-4)GlcNAc(b1-2)Man(a1-3)[GlcNAc(b1-4)][Neu5Ac(a2-3)Gal(b1-4)GlcNAc(b1-2)Man(a1-6)]Man(b1-4)GlcNAc(b1-4)GlcNAc
Procedure, shortened: as §1

[10] = tested on: Neu5Ac(a2-3)Gal(b1-4)GlcNAc(b1-2)Man(a1-3)[Neu5Ac(a2-6)Gal(b1-4)GlcNAc(b1-2)Man(a1-6)]Man(b1-4)GlcNAc(b1-4)GlcNAc
Procedure, shortened: as §1

[11] = tested on: Neu5Ac(a2-3)Gal(b1-3)GlcNAc(b1-3)Gal(b1-4)GlcNAc
Procedure, shortened: as §1

[12] = tested on: Neu5Ac(a2-3)Gal(b1-3)GalNAc
Procedure, shortened: as §1

[13] = tested on: Neu5Ac(a2-3)Gal(b1-3)GlcNAc(b1-3)Gal(b1-3)GlcNAc
Procedure, shortened: as §1

[14] = tested on: Neu5Ac(a2-3)Gal(b1-4)GlcNAc(b1-2)Man(a1-3)[Neu5Ac(a2-3)Gal(b1-4)GlcNAc(b1-2)Man(a1-6)]Man(b1-4)GlcNAc(b1-4)[Fuc(a1-6)]GlcNAc
Procedure, shortened: as §1

Man(b1-4)GlcNAc = tested on: Man(b1-4)GlcNAc
Procedure, shortened: as §1

MurNAc(b1-4)GlcNAc = tested on: MurNAc(b1-4)GlcNAc
Procedure, shortened: as §1

[15] = tested on: Neu5Ac(a2-3)Gal(b1-3)GlcNAc(b1-6)GalNAc
Procedure, shortened: as §1

[16] = tested on: Neu5Ac(a2-3)Gal(b1-4)GlcNAc(b1-2)Man
Procedure, shortened: as §1

[17] = tested on: Man(a1-3)[Man(a1-6)]Man(b1-4)GlcNAc(b1-4)[Fuc(a1-6)]GlcNAc
Procedure, shortened: as §1

MIC3-MAR1b (Eimeria tenella), B6VCV4
glycan array binding signal (z-score) [1]: -0.355

Actinohivin (Actinomycete K97)
glycan array binding signal (z-score) [2]: -0.191 | glycan array binding signal (z-score) [3]: -0.196

Wza (Escherichia coli), P0A930
glycan array binding signal (z-score) [4]: 0.776 | glycan array binding signal (z-score) (Man(a1-3)[Man(a1-6)]Man): 1.81

AgI/II Vhelical-GFP (Streptococcus mutans)
glycan array binding signal (z-score) [5]: 0.244 | glycan array binding signal (z-score) [6]: -0.256 | glycan array binding signal (z-score) [7]: 1.2 | glycan array binding signal (z-score) [8]: -0.297 | glycan array binding signal (z-score) [9]: 0.396 | glycan array binding signal (z-score) [10]: -0.182

SiiE (Salmonella typhimurium), A0A0H3NVH0
glycan array binding signal (z-score) [11]: -0.888

GspB (Streptococcus gordonii), Q939N5
glycan array binding signal (z-score) [12]: 4.52 | glycan array binding signal (z-score) [2]: -0.2 | glycan array binding signal (z-score) [1]: 3.61

AgI/IIC123-GFP (Streptococcus mutans)
glycan array binding signal (z-score) [4]: -0.159 | glycan array binding signal (z-score) [7]: -0.265 | glycan array binding signal (z-score) [13]: -0.456 | glycan array binding signal (z-score) [14]: -0.442

LcI (Legionella pneumophila)
glycan array binding signal (z-score) (Man(b1-4)GlcNAc): 0.079 | glycan array binding signal (z-score) (MurNAc(b1-4)GlcNAc): 0.332 | glycan array binding signal (z-score) [7]: -0.429 | glycan array binding signal (z-score) [15]: 3.77 | glycan array binding signal (z-score) [16]: 2.16

BambL (Burhholderia ambifaria), Q0B4G1
glycan array binding signal (z-score) [11]: -0.316

Epa22
glycan array binding signal (z-score) [17]: -0.324
